Laboratory results from PubChem BioAssay.
Entries with a potency or affinity are not part of this list. Calls of active or inactive are those of the source. Unless noted, the rule behind the calls is not given here.

Each molecule was assayed against Calcium-dependent protein kinase 1 (Plasmodium falciparum (isolate 3D7)) (UniProt P62344) (assay: PfCDPK1 kinase inhibitors, biochemical, TCAMS library (AID 1159585; cut-off not given, nearly all actives have IC50 up to about 0.98 µM;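 note: inhibitors leave more ATP so luminescence rises with inhibition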)). Settings: recombinant PfCDPK1, Kinase-Glo ATP depletion luminescence.
Calcium-dependent protein kinase 1 (Plasmodium falciparum (isolate 3D7)), sequence (P62344 whole entry, looked up): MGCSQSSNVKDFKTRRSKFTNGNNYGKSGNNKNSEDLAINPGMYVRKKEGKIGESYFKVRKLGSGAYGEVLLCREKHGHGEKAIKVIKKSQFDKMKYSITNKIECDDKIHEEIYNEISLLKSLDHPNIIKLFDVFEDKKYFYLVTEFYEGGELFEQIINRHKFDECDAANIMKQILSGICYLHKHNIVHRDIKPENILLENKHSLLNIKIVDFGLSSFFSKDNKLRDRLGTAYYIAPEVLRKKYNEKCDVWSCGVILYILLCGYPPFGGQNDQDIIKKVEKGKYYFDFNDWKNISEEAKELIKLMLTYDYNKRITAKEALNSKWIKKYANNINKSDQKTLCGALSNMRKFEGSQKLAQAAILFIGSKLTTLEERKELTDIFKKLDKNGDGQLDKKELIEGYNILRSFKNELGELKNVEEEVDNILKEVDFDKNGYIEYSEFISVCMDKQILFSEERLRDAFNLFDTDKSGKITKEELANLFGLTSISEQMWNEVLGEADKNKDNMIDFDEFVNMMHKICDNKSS

outcome, inactive:
COc1c(CNCCCCCCNCc2cc(Cl)c3ccccc3c2OC)cc(Cl)c2ccccc12
CCCc1cc(OC)c(CC2c3cccc(O)c3CCN2C)cc1OC (stereo not given)
CCOc1ccccc1CNc1nccc(NCc2ccccc2OC)n1
OCc1ccc2nc3c(cc2c1)-c1cccc2cccc-3c12
COc1ccc2ncc(F)c(CCN3CCC(NCc4cc5c(cn4)OCCS5)CC3)c2c1
CN1CCN(c2ccnc3ccc(NC(=O)Nc4ccc(Cl)c(Cl)c4)cc23)CC1
CCN(CC)CCOc1ccc(C(O)(C#CC(O)(c2ccc(Br)cc2)c2ccc(OCCN(CC)CC)cc2)c2ccc(Br)cc2)cc1 (stereo not given)
CC(=O)Nc1cccc(C(=O)Nc2ccc(-c3cccc(-c4nc5c(C)cccc5[nH]4)c3)cc2)c1
Cn1cncc1C(=O)Nc1cccc(-c2csc(-c3nc4ccccc4[nH]3)c2)c1
OCCN1CCN(c2nc(Nc3cccc(F)c3)c3cnn(-c4ccccc4)c3n2)CC1
Cc1cccc2[nH]c(-c3cccc(-c4ccc(NC(=O)COC(C)C)cc4)c3)nc12
CN(C)CCC1CCCc2ccc(NC(=O)Nc3cccc(Cl)c3Cl)cc21 (stereo not given)
FC(F)(F)c1ccc2nc(-c3ccc(-c4cccc(CNCc5cnn(-c6ccccc6)n5)c4)s3)[nH]c2c1
O=C(NCCCN1CCOCC1)c1csc(Nc2ccc(Cl)c(Cl)c2)n1
CCN(CC)S(=O)(=O)c1ccc(C(C)NC(=O)c2ccccc2COc2ccccc2)cc1 (stereo not given)
Cc1ccc(NC(=O)c2cccc(N3CCN(c4ccncc4)CC3)c2)cc1F
Cc1cc2nc(NC3=NC4(c5ccccn5)N=C(Nc5nc6cc(C)c(C)cc6[nH]5)NC4(c4ccccn4)N3)[nH]c2cc1C (stereo not given)
CCN(CC)S(=O)(=O)c1ccc(C(=O)Oc2ccccc2N(Cc2ccc(OC)cc2)C2=NS(=O)(=O)c3ccccc32)cc1
O=C(NC1CCN(Cc2ccsc2)CC1)c1ccc(-c2cccc(C(F)(F)F)c2)s1
O=[N+]([O-])c1ccc2nc(Nc3ccc(Cl)c(Cl)c3)c(Nc3ccc(Cl)c(Cl)c3)nc2c1
Cc1cnc(CCNC(=O)c2cc(-c3ccc(Cl)cc3)cs2)[nH]1
Cc1cc(C(=O)CN2C(=O)NC3(CCOc4ccccc43)C2=O)c(C)n1Cc1ccc(F)cc1 (stereo not given)
COc1cc2nc(N3CCN(c4nc(N)c5cc(OC)c(OC)cc5n4)CC3)nc(N)c2cc1OC
CS(=O)(=O)Nc1ccc(-c2ccc3ccnc(N)c3c2)cc1
COc1cc(CNCCCNc2nc3ccsc3c(=O)[nH]2)c2[nH]cc(Cl)c2c1
CN1CCC(c2c[nH]c3ccc(NC(=O)Nc4ccc(-c5ccncc5)cc4Cl)cc23)CC1
NC1CCN(c2nc(NCCc3ccc(O)cc3)nc(NCc3ccccc3-c3ccc(C(F)(F)F)cc3)n2)CC1
CN1CCCN(Cc2ccc(-c3cccc(NC(=O)c4cccc(Cl)c4)c3)cc2)CC1
Cc1cc(NC(=O)c2coc3cc(F)c(N4C[C@@H](C)N(C)[C@@H](C)C4)cc23)ccc1-n1ccnc1
Oc1ccc(CCNc2nc(NCc3cccc(OCc4cccc(F)c4)c3)nc(N3CCNCC3)n2)cc1
Nc1nc(N)c2c(ccc3c2ccn3Cc2ccc(F)cc2)n1
Cc1[nH]c(C)c(C(F)(F)F)c(=O)c1-c1ccc(Oc2ccc(OC(F)(F)F)cc2)cc1
COc1ccc2ccc(F)c(CC(=O)N3CCOC(CNCc4cccc(-c5ccc(F)cc5)n4)C3)c2n1 (stereo not given)
C[C@@H](CC1CCCCC1)OC(=O)N(C)[C@H]1CCN(C#N)C1
O=C(Nc1ccc(O)c(-c2nc3ccccc3[nH]2)c1)c1ccc([N+](=O)[O-])cc1
CN1CCc2cc(Br)c(O)cc2C1Cc1ccccc1Cl (stereo not given)
O=S(=O)(Nc1ccc2nccc(N3CCNCC3)c2c1)c1ccc2c(Cl)cccc2c1
CCC(C)c1ccc(NC(=O)Nc2ccc(Cn3ncc(N4CCCNCC4)c(Cl)c3=O)cc2)cc1 (stereo not given)
COc1cc(-n2cnc3cc(-c4ccc([N+](=O)[O-])cc4)sc3c2=O)ccc1OCCN1CCCC1
C[C@H](N[C@H]1CCCc2c1[nH]c1ccc(Br)cc21)c1ccccc1

These molecules were tested against Plasmodium falciparum protein kinase 6 (PK6, PF3D7_1337100) (UniProt Q8IDW1) (assay: PfPK6 kinase inhibitors, biochemical, TCAMS library (AID 1159586)). Settings: recombinant PfPK6, Kinase-Glo ATP depletion luminescence.
Plasmodium falciparum protein kinase 6 (PK6, PF3D7_1337100), sequence (Q8IDW1 1-305): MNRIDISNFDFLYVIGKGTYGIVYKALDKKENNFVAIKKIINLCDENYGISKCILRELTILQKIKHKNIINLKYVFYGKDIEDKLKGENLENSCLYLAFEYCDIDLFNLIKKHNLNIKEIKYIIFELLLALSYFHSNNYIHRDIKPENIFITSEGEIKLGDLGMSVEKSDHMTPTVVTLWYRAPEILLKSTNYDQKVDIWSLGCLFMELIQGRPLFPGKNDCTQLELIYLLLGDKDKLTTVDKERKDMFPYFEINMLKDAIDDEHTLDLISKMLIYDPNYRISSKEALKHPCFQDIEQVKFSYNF

outcome, inactive:
COc1c(CNCCCCCCNCc2cc(Cl)c3ccccc3c2OC)cc(Cl)c2ccccc12
CCCc1cc(OC)c(CC2c3cccc(O)c3CCN2C)cc1OC (stereo not given)
CCOc1ccccc1CNc1nccc(NCc2ccccc2OC)n1
OCc1ccc2nc3c(cc2c1)-c1cccc2cccc-3c12
COc1ccc2ncc(F)c(CCN3CCC(NCc4cc5c(cn4)OCCS5)CC3)c2c1
CN1CCN(c2ccnc3ccc(NC(=O)Nc4ccc(Cl)c(Cl)c4)cc23)CC1
CCN(CC)CCOc1ccc(C(O)(C#CC(O)(c2ccc(Br)cc2)c2ccc(OCCN(CC)CC)cc2)c2ccc(Br)cc2)cc1 (stereo not given)
CC(=O)Nc1cccc(C(=O)Nc2ccc(-c3cccc(-c4nc5c(C)cccc5[nH]4)c3)cc2)c1
Cn1cncc1C(=O)Nc1cccc(-c2csc(-c3nc4ccccc4[nH]3)c2)c1
OCCN1CCN(c2nc(Nc3cccc(F)c3)c3cnn(-c4ccccc4)c3n2)CC1
Cc1cccc2[nH]c(-c3cccc(-c4ccc(NC(=O)COC(C)C)cc4)c3)nc12
CN(C)CCC1CCCc2ccc(NC(=O)Nc3cccc(Cl)c3Cl)cc21 (stereo not given)
FC(F)(F)c1ccc2nc(-c3ccc(-c4cccc(CNCc5cnn(-c6ccccc6)n5)c4)s3)[nH]c2c1
O=C(NCCCN1CCOCC1)c1csc(Nc2ccc(Cl)c(Cl)c2)n1
CCN(CC)S(=O)(=O)c1ccc(C(C)NC(=O)c2ccccc2COc2ccccc2)cc1 (stereo not given)
Cc1ccc(NC(=O)c2cccc(N3CCN(c4ccncc4)CC3)c2)cc1F
Cc1cc2nc(NC3=NC4(c5ccccn5)N=C(Nc5nc6cc(C)c(C)cc6[nH]5)NC4(c4ccccn4)N3)[nH]c2cc1C (stereo not given)
CCN(CC)S(=O)(=O)c1ccc(C(=O)Oc2ccccc2N(Cc2ccc(OC)cc2)C2=NS(=O)(=O)c3ccccc32)cc1
O=C(NC1CCN(Cc2ccsc2)CC1)c1ccc(-c2cccc(C(F)(F)F)c2)s1
O=[N+]([O-])c1ccc2nc(Nc3ccc(Cl)c(Cl)c3)c(Nc3ccc(Cl)c(Cl)c3)nc2c1
Cc1cnc(CCNC(=O)c2cc(-c3ccc(Cl)cc3)cs2)[nH]1
Cc1cc(C(=O)CN2C(=O)NC3(CCOc4ccccc43)C2=O)c(C)n1Cc1ccc(F)cc1 (stereo not given)
COc1cc2nc(N3CCN(c4nc(N)c5cc(OC)c(OC)cc5n4)CC3)nc(N)c2cc1OC
CS(=O)(=O)Nc1ccc(-c2ccc3ccnc(N)c3c2)cc1
COc1cc(CNCCCNc2nc3ccsc3c(=O)[nH]2)c2[nH]cc(Cl)c2c1
CN1CCC(c2c[nH]c3ccc(NC(=O)Nc4ccc(-c5ccncc5)cc4Cl)cc23)CC1
NC1CCN(c2nc(NCCc3ccc(O)cc3)nc(NCc3ccccc3-c3ccc(C(F)(F)F)cc3)n2)CC1
CN1CCCN(Cc2ccc(-c3cccc(NC(=O)c4cccc(Cl)c4)c3)cc2)CC1
Cc1cc(NC(=O)c2coc3cc(F)c(N4C[C@@H](C)N(C)[C@@H](C)C4)cc23)ccc1-n1ccnc1
Oc1ccc(CCNc2nc(NCc3cccc(OCc4cccc(F)c4)c3)nc(N3CCNCC3)n2)cc1
Nc1nc(N)c2c(ccc3c2ccn3Cc2ccc(F)cc2)n1
Cc1[nH]c(C)c(C(F)(F)F)c(=O)c1-c1ccc(Oc2ccc(OC(F)(F)F)cc2)cc1
COc1ccc2ccc(F)c(CC(=O)N3CCOC(CNCc4cccc(-c5ccc(F)cc5)n4)C3)c2n1 (stereo not given)
C[C@@H](CC1CCCCC1)OC(=O)N(C)[C@H]1CCN(C#N)C1
O=C(Nc1ccc(O)c(-c2nc3ccccc3[nH]2)c1)c1ccc([N+](=O)[O-])cc1
CN1CCc2cc(Br)c(O)cc2C1Cc1ccccc1Cl (stereo not given)
O=S(=O)(Nc1ccc2nccc(N3CCNCC3)c2c1)c1ccc2c(Cl)cccc2c1
CCC(C)c1ccc(NC(=O)Nc2ccc(Cn3ncc(N4CCCNCC4)c(Cl)c3=O)cc2)cc1 (stereo not given)
COc1cc(-n2cnc3cc(-c4ccc([N+](=O)[O-])cc4)sc3c2=O)ccc1OCCN1CCCC1
C[C@H](N[C@H]1CCCc2c1[nH]c1ccc(Br)cc21)c1ccccc1
